# How the values were obtained:
# Experiment in all cases: DAPPL (digital affinity profiling via proximity ligation, sequencing); 10 mM Tris-HCl pH 7.5, 50 mM NaCl, 1 mM DTT, 4% glycerol, room temperature, 30 min; GST-TFs on glutathione beads, 16-mer random dsDNA library, 0.1% formaldehyde crosslink after washing; high values mean tight binding
# FLI1 = molecular target: T1, FLI1 (Homo sapiens, UniProt Q01543 1-452); details: protein: recombinant; tags: N-terminal GST; dsDNA, one strand shown
# T1 sequence: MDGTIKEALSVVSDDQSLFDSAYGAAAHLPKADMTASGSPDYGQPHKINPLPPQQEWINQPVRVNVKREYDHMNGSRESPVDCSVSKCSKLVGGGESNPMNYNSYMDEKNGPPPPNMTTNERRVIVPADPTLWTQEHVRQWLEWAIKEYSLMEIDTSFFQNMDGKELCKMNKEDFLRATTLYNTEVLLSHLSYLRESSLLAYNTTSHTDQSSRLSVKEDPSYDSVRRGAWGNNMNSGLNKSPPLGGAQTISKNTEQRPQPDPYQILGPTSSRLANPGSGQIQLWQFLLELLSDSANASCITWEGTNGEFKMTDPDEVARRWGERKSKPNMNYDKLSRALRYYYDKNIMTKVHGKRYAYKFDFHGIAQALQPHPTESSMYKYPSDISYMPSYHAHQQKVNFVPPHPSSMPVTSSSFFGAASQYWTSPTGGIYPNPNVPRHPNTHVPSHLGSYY
# Method in brief: (§1)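 Binding signal is defined as a hexamer's read frequency for one factor over its frequency for the tag-only sample. To obtain reads, GST-fused human transcription factors were expressed in yeast, captured on glutathione beads, barcoded with DNA and pooled with that sample. Pools met 200 nmole of a 16-mer random double-stranded DNA library in Tris/NaCl/DTT/glycerol buffer for 30 min at room temperature before washing, 0.1% formaldehyde crosslinking, proximity ligation (BsaI/T4 ligase, 1 h, 37 °C), PCR and Illumina NextSeq500 sequencing.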
# ELK1 = molecular target: T2, ELK1 (Homo sapiens, UniProt P19419 1-428); details: protein: recombinant; tags: N-terminal GST; dsDNA, one strand shown
# T2 sequence: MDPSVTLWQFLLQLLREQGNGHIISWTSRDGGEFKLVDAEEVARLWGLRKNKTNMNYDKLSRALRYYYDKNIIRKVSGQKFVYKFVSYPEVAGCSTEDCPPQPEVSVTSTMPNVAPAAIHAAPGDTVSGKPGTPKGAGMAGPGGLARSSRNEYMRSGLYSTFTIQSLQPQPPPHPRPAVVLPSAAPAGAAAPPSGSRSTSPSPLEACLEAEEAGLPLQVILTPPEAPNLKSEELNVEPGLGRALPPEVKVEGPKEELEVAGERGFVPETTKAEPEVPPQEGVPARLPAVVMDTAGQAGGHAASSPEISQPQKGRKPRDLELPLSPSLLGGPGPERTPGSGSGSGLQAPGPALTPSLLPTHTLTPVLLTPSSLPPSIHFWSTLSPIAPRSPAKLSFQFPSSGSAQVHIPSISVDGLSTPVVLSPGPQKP
# Method in brief: as §1
# GABPA = molecular target: T3, GABPA (Homo sapiens, UniProt Q06546 1-454); details: protein: recombinant; tags: N-terminal GST; dsDNA, one strand shown
# T3 sequence: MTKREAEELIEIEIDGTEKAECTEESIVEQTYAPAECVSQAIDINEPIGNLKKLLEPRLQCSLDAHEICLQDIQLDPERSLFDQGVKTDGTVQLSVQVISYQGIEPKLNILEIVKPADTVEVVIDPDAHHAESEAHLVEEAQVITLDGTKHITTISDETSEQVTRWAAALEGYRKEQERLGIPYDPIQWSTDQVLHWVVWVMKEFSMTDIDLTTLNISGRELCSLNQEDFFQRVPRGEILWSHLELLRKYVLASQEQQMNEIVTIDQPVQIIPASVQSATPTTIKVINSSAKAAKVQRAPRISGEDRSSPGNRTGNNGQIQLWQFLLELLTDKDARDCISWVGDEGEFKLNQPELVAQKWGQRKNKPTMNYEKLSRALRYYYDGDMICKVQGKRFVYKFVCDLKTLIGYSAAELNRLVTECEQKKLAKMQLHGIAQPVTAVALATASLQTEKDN
# Method in brief: as §1
# ERG = molecular target: T4, ERG (Homo sapiens, UniProt P11308 1-479); details: protein: recombinant; tags: N-terminal GST; dsDNA, one strand shown
# T4 sequence: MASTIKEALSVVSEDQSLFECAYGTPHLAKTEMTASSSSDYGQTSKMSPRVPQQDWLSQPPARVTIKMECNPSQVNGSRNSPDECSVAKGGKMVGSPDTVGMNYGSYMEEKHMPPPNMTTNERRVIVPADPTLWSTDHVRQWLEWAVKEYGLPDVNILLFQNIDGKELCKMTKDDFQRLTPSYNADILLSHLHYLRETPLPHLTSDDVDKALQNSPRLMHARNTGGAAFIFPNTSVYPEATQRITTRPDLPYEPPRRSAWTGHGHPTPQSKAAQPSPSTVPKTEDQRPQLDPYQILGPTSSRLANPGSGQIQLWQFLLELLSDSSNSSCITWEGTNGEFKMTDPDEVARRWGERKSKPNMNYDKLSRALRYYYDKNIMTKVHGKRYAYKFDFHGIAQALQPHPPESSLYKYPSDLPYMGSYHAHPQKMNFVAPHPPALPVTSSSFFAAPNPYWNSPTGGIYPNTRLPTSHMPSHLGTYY
# Method in brief: as §1
# ELF1 = ELF1 (Homo sapiens, UniProt P32519 1-619); details: protein: recombinant; tags: N-terminal GST; dsDNA, one strand shown
# Method in brief: as §1
# EHF = molecular target: T5, EHF (Homo sapiens, UniProt Q9NZC4 1-300); details: protein: recombinant; tags: N-terminal GST; dsDNA, one strand shown
# T5 sequence: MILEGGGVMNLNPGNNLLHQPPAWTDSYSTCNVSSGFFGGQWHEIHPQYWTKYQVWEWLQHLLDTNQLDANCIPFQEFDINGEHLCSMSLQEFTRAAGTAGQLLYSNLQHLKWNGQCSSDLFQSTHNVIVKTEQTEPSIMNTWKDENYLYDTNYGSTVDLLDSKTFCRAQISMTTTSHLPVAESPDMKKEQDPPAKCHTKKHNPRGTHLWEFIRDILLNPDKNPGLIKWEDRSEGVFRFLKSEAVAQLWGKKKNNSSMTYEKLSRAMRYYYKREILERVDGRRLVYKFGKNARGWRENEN
# Method in brief: as §1
# SPI1 = SPI1 (Homo sapiens, UniProt P17947 1-270); details: protein: recombinant; tags: N-terminal GST; dsDNA, one strand shown
# Method in brief: as §1
# SPIB = SPIB (Homo sapiens, UniProt Q01892 1-262); details: protein: recombinant; tags: N-terminal GST; dsDNA, one strand shown
# Method in brief: as §1
# ELK3 = molecular target: T6, ELK3 (Homo sapiens, UniProt P41970 1-407); details: protein: recombinant; tags: N-terminal GST; dsDNA, one strand shown
# T6 sequence: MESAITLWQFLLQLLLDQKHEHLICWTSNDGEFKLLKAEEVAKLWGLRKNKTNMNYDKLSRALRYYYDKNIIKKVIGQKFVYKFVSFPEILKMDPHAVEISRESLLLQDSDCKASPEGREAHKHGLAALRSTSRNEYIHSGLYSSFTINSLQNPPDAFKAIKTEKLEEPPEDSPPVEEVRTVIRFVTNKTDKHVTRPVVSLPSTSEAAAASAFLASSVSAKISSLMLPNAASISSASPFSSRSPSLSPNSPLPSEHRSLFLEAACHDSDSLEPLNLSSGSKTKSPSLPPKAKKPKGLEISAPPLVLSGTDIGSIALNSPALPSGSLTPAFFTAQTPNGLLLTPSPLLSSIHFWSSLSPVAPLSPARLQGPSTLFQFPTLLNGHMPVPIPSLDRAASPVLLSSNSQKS
# Method in brief: as §1
# FEV = molecular target: T7, FEV (Homo sapiens, UniProt Q99581 1-238); details: protein: recombinant; tags: N-terminal GST; dsDNA, one strand shown
# T7 sequence: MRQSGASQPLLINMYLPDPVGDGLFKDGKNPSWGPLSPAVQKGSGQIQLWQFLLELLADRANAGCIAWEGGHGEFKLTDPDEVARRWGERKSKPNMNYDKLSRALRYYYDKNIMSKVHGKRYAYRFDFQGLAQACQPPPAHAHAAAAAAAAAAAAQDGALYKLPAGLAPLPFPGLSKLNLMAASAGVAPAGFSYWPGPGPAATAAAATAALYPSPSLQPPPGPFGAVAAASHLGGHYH
# Method in brief: as §1
# ETV5 = ETV5 (Homo sapiens, UniProt P41161 1-510); details: protein: recombinant; tags: N-terminal GST; dsDNA, one strand shown
# Method in brief: as §1
# HSF1 = HSF1 (Homo sapiens, UniProt Q00613 1-529); details: protein: recombinant; tags: N-terminal GST; chain copies: 3; dsDNA, one strand shown
# Method in brief: as §1
# SPIC = molecular target: T8, SPIC (Homo sapiens, UniProt Q8N5J4 1-248); details: protein: recombinant; tags: N-terminal GST; dsDNA, one strand shown
# T8 sequence: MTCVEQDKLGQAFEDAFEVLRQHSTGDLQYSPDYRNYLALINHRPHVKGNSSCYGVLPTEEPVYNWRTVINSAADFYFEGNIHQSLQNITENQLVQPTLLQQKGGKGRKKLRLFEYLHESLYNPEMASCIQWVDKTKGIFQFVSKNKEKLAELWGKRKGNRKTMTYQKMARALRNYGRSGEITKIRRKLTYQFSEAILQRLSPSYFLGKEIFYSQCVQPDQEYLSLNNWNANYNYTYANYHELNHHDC
# Method in brief: as §1
# ELF4 = ELF4 (Homo sapiens, UniProt Q99607 1-663); details: protein: recombinant; tags: N-terminal GST; dsDNA, one strand shown
# Method in brief: as §1
# ELK4 = molecular target: T9, ELK4 (Homo sapiens, UniProt P28324-2 1-405); details: protein: recombinant; tags: N-terminal GST; dsDNA, one strand shown
# T9 sequence: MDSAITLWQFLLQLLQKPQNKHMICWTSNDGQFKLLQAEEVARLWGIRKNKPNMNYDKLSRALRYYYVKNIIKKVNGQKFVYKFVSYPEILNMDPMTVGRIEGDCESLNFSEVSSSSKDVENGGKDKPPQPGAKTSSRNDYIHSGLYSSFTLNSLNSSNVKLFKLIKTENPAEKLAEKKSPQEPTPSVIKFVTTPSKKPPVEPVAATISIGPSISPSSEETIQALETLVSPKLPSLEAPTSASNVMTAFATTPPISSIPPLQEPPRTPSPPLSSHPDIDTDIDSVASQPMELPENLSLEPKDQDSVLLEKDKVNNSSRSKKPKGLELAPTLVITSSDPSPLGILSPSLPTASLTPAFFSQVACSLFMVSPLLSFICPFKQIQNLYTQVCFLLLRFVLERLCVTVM
# Method in brief: as §1
# ETV2 = molecular target: T10, ETV2 (Homo sapiens, UniProt O00321 1-342); details: protein: recombinant; tags: N-terminal GST; dsDNA, one strand shown
# T10 sequence: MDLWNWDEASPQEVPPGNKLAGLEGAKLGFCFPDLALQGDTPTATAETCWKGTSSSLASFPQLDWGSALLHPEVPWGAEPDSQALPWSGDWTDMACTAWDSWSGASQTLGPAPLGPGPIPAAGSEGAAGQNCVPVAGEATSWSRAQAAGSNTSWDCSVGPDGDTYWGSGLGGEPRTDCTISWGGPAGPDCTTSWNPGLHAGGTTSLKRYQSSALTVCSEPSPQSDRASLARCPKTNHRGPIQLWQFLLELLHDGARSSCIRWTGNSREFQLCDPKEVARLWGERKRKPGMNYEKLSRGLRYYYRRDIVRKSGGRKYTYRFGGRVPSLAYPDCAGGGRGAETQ
# Method in brief: as §1
# ELF3 = molecular target: T11, ELF3 (Homo sapiens, UniProt P78545 1-371); details: protein: recombinant; tags: N-terminal GST; dsDNA, one strand shown
# T11 sequence: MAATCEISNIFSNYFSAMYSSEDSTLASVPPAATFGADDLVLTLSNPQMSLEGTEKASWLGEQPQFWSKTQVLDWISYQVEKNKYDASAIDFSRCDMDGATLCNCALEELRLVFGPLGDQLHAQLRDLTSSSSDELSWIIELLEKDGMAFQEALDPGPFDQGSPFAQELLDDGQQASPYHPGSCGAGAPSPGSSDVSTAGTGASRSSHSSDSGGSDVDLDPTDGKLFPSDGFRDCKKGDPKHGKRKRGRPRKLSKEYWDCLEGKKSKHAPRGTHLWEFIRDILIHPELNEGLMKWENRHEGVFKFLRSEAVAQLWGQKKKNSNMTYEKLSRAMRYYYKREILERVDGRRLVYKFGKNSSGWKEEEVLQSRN
# Method in brief: as §1
# CRX = CRX (Homo sapiens, UniProt O43186 1-299); details: protein: recombinant; tags: N-terminal GST; dsDNA, one strand shown
# Method in brief: as §1
# ETV1 = ETV1 (Homo sapiens, UniProt P50549 1-477); details: protein: recombinant; tags: N-terminal GST; dsDNA, one strand shown
# Method in brief: as §1
# CRX, sequence (O43186 whole entry): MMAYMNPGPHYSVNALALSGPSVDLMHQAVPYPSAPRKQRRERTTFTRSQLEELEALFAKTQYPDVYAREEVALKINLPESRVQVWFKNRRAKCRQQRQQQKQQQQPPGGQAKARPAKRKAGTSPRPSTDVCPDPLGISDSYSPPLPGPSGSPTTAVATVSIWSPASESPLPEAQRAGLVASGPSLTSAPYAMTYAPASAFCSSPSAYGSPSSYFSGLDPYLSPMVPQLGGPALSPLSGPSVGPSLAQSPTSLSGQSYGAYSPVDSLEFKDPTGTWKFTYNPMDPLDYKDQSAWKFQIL
# ETV1, sequence (P50549 whole entry): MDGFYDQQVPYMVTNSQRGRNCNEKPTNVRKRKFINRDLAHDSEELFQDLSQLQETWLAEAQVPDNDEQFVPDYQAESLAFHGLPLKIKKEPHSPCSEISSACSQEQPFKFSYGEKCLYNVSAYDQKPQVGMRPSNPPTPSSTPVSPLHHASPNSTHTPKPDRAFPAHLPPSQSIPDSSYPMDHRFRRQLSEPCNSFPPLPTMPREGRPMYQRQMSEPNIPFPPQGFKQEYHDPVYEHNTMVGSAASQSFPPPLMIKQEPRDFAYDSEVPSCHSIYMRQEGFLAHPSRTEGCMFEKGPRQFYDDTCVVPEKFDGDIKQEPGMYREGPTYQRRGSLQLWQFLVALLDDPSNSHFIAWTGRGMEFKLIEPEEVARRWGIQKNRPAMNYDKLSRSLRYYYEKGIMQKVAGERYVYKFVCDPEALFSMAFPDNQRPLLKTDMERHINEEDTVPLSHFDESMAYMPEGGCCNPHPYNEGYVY
# HSF1, sequence (Q00613 whole entry): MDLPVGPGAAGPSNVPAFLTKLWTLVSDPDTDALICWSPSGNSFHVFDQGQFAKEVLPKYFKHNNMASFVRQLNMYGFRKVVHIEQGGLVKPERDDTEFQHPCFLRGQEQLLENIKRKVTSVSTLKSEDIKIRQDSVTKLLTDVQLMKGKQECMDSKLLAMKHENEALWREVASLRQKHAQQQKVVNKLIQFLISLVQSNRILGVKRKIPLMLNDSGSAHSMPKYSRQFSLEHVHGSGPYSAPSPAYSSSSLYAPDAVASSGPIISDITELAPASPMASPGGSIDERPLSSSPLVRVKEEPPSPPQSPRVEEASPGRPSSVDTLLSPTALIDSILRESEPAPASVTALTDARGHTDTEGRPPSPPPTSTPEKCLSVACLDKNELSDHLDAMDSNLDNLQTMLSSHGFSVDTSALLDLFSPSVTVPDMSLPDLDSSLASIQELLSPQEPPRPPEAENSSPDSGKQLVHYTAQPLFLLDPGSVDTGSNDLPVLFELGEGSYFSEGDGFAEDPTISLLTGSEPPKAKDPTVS
# ELF1, sequence (P32519 whole entry): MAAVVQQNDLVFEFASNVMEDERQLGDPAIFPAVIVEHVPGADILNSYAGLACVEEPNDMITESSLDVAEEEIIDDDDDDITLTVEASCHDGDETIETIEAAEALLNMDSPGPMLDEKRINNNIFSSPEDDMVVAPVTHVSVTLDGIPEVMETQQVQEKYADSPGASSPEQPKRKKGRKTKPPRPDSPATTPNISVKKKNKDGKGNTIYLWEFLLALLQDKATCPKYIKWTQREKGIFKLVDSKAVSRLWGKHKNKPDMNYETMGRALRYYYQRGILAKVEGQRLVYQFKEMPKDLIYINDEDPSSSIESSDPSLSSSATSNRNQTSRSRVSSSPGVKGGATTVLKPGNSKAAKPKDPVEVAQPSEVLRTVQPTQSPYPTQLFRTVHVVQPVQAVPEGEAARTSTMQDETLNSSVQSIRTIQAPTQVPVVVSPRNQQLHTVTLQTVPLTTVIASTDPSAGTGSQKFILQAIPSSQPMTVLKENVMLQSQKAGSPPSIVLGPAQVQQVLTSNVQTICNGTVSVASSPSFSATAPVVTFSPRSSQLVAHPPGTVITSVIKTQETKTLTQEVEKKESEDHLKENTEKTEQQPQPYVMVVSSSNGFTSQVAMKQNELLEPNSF
# ELF4, sequence (Q99607 whole entry): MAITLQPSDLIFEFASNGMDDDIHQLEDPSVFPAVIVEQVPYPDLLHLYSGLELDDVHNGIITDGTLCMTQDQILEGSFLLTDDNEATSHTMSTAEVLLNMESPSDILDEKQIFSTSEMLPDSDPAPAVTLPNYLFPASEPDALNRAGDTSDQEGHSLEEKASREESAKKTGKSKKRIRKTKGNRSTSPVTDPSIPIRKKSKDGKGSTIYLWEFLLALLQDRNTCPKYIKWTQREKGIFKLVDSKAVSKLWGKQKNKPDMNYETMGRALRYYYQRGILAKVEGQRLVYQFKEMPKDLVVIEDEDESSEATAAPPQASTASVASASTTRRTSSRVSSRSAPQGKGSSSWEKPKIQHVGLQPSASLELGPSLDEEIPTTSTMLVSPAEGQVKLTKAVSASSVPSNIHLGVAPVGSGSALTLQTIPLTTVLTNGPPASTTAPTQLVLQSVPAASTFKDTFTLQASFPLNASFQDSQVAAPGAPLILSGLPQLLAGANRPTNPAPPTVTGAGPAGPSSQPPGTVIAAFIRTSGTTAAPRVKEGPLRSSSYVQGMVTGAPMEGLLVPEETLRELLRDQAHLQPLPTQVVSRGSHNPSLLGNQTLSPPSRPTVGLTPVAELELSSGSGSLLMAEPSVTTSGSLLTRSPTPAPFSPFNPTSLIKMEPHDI
# ETV5, sequence (P41161 whole entry): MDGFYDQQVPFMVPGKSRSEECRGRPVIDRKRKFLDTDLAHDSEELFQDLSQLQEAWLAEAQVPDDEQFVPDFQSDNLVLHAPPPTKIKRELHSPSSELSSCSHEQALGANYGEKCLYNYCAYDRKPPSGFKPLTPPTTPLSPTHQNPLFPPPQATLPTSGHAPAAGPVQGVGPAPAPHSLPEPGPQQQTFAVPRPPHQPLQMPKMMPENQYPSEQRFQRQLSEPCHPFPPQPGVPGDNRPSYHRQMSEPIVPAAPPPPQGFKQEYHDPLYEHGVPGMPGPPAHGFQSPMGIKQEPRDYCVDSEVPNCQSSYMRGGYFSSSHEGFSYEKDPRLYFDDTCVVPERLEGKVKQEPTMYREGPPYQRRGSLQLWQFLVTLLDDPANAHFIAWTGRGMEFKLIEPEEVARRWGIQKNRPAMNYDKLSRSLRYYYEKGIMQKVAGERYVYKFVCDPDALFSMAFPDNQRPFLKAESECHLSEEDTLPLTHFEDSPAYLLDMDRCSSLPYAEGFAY
# SPIB, sequence (Q01892 whole entry): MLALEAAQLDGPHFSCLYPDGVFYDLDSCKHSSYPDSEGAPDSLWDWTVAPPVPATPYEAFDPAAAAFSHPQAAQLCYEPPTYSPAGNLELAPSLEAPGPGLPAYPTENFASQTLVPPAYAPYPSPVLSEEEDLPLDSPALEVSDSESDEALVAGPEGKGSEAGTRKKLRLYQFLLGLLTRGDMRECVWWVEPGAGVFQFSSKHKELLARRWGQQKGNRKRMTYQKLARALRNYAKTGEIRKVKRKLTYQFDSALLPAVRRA
sequence,measurement,setting,value
TATGTA,binding signal,FLI1,"1.32 fold enrichment (6-mer frequency, TF over GST control)"
same,binding signal,ELK1,"1.25 fold enrichment (6-mer frequency, TF over GST control)"
same,binding signal,GABPA,"1.29 fold enrichment (6-mer frequency, TF over GST control)"
same,binding signal,ERG,"1.2 fold enrichment (6-mer frequency, TF over GST control)"
same,binding signal,ELF1,"1.29 fold enrichment (6-mer frequency, TF over GST control)"
same,binding signal,EHF,"1.23 fold enrichment (6-mer frequency, TF over GST control)"
same,binding signal,SPI1,"1.3 fold enrichment (6-mer frequency, TF over GST control)"
same,binding signal,SPIB,"1.31 fold enrichment (6-mer frequency, TF over GST control)"
same,binding signal,ELK3,"1.17 fold enrichment (6-mer frequency, TF over GST control)"
same,binding signal,FEV,"1.28 fold enrichment (6-mer frequency, TF over GST control)"
same,binding signal,ETV5,"1.25 fold enrichment (6-mer frequency, TF over GST control)"
same,binding signal,HSF1,"1.28 fold enrichment (6-mer frequency, TF over GST control)"
same,binding signal,SPIC,"1.26 fold enrichment (6-mer frequency, TF over GST control)"
same,binding signal,ELF4,"1.38 fold enrichment (6-mer frequency, TF over GST control)"
same,binding signal,ELK4,"1.39 fold enrichment (6-mer frequency, TF over GST control)"
same,binding signal,ETV2,"1.23 fold enrichment (6-mer frequency, TF over GST control)"
same,binding signal,ELF3,"1.52 fold enrichment (6-mer frequency, TF over GST control)"
same,binding signal,CRX,"1.51 fold enrichment (6-mer frequency, TF over GST control)"
same,binding signal,ETV1,"1.3 fold enrichment (6-mer frequency, TF over GST control)"

# Source: PMC7862700, “An all-to-all approach to the identification of sequence-specific readers for epigenetic DNA modifications on cytosine”
